High-throughput results as filed in PubChem BioAssay.
3CLpro inhibitor = SARS-CoV 3CLpro protease inhibition; actives 0.14% (n = 290,000); inhibition, % at 6 µM; AID 1706; recombinant SARS-CoV 3CLpro, quenched FRET peptide cleavage; in the data active = inhibition above about 12%
CCHF vOTU inh = blocks the CCHF virus ovarian tumor domain protease. CCHFV vOTU protease, Pep-AMC fluorescence. inhibition, % at 11.5 µM. actives 0.55% (n = 370,000). AID 651958; in the data active = inhibition above about 30%; also: 0% = vehicle wells with enzyme and 100% = no enzyme wells
MazEF act = MazEF (E. coli) toxin RNase activation. P0AE70. FAM/BHQ RNA-DNA oligo cleavage fluorescence, 5 h. activation, % at 20 µM. actives 0.32% (n = 350,000). AID 504720; in the data active = activation above about 50%
Target sequence (P0AE70 whole entry, looked up): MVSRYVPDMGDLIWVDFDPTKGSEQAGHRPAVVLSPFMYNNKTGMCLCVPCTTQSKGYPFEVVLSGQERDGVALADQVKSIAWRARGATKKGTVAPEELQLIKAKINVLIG
BJeLR viability = BJeLR cell viability loss. BJeLR (HRASV12) viability, CellTiter-Glo ATP luminescence, 48 h. actives 0.17% (n = 300,000). inhibition, % (no concentration beside the values); in the data active = inhibition above about 50%
VHR inh abs = inhibitors of human VHR1 phosphatase (DUSP3) | inhibition, % at 13.3 µM | P51452 | actives 0.52% (n = 290,000) | recombinant VHR phosphatase, pNPP absorbance; in the data active = inhibition above about 50%
Target sequence (P51452 whole entry, looked up): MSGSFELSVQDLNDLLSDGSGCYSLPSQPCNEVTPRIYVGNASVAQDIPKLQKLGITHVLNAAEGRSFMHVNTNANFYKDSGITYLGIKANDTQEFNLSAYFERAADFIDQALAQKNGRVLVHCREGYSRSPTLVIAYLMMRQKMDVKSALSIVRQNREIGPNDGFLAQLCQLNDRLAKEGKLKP
* marks the source's active call; other numbers are inactive results; . = no result shown. Shown are actives, neighbours in structure and some others; about 1.4% of the full set was active somewhere.

SMILES	3CLpro inhibitor	CCHF vOTU inh	MazEF act	BJeLR viability	VHR inh abs
Cc1ccccc1OCC(O)CNC1CCC(NCC(O)COc2ccccc2C)CC1 (stereo not drawn)	1.1	8.6	22.3	89.4*	.
O=c1cc(CN2CCCc3ccccc32)nc2sccn12	3.7	9.8	91.4*	10.6	5.9
C=CCN(C(=O)[C@@H](C1CC1)[C@@H](O)c1ccc(Cl)cc1)c1ccccc1	.	7.7	.	.	.
CCOC(=O)/C(=N\Nc1ccccc1[N+](=O)[O-])c1csc(N)n1	-1.5	3.2	10.3	-3.8	21.5
O=C1NC(=O)N(c2ccccc2)C(=O)/C1=C\C=C\c1ccccc1	3.3	0.9	-9.8	38.2	10.1
CCC(C(=O)Nc1ccc2[nH]ncc2c1)c1ccccc1 (stereo not drawn)	-5.2	-14.3	6.8	9.3	57.0*
CCOC(=O)[C@]12CCCC=C1N(CCCOC)C(=O)[C@@H]2CC(=O)NCCc1ccccc1OC	.	10.2	.	.	.
Cc1cccc(NC(=S)N/N=C/c2ccc(Cl)c([N+](=O)[O-])c2)c1	-4.9	22.7	4.3	-8.2	11.6
O=C(CSCCO)Nc1ccc([N+](=O)[O-])cc1	3.2	10.4	5.4	2.4	51.7*
O=C(c1cc(=O)[nH]c2ccccc12)N1CCN(c2ccc([N+](=O)[O-])cc2)CC1	10.2	16.4	17.7	-4.7	-26.1
Cc1cc(C)n(-c2nc3ccccc3nc2Nc2ccc3[nH]c(=O)[nH]c3c2)n1	-3.5	-8.8	233.7*	-10.9	-8.3
Cc1ccnc(SC2CC(=O)N(c3ccc(C(C)C)cc3)C2=O)n1 (stereo not drawn)	-0.6	6.6	7.5	-4.4	50.7*
CCC(C(=O)Nc1ccncc1)c1ccccc1 (stereo not drawn)	-3.9	8.1	-0.4	5.8	-11.2
O=C(Nc1ccccc1)c1nn(-c2ccccc2)c(=O)cc1C(F)(F)F	-2.8	3.6	380.8*	-4.0	13.2
CCCN=C1N/C(=C\c2ccco2)C(=O)N1c1ccccc1	1.7	6.2	51.5*	-2.5	10.4
O=C(Cn1nc(C(F)F)cc1C1CC1)N1CCCC1	0.1	3.4	5.9	-6.2	59.1*
C=CCn1c(SCC(N)=O)nnc1-c1ccc(C)cc1	.	3.9	.	.	.
CCOc1ccccc1N(C)S(=O)(=O)c1ccc2c(c1)CC(C)N2C(=O)C1CC1 (stereo not drawn)	-3.7	-1.7	3.8	-6.3	50.2*
CCOC(=O)[C@H]1[C@H]2COc3ccc(Br)cc3[C@H]2N2C(=O)CN(Cc3ccc(C)cc3)C(=O)[C@@]12C	.	21.8	161.5*	.	.
CC1=CN2C(=N)/C(=C/c3ccc([N+](=O)[O-])o3)C(=O)N=C2S1	1.6	-2.5	116.1*	17.1	37.8
O=C(Cn1c(=O)oc2ccccc21)N1CCN(c2ccc(N3CCOCC3)nn2)CC1	-1.6	-31.8	12.2	9.9	54.5*
Cc1cccc(Nc2nc(N)nc(CCl)n2)c1C	2.5	-5.4	5.6	55.8*	8.7
Cc1cc(C)cc(N(CC(=O)NC2CCC(C)CC2)S(=O)(=O)c2ccc([N+](=O)[O-])cc2)c1 (stereo not drawn)	.	-3.9	.	.	.
COc1ccc(C)cc1N(C(=O)c1ccco1)C(C(=O)NC1CCCC1)c1ccc(N2CCOCC2)cc1 (stereo not drawn)	-3.2	2.0	-4.7	-6.1	52.0*
COC(=O)[C@]12C[C@H](CC(=O)NCc3ccc(C)o3)C(=O)N(CCc3ccc(OC)c(OC)c3)C1=C[C@H](C(C)(C)C)O[C@@H]2C	.	16.7	.	.	.
SMILES	3CLpro inhibitor	CCHF vOTU inh	MazEF act	BJeLR viability	VHR inh abs
COCCCNC(=O)C[C@H]1C(=O)N(Cc2ccc(OC)cc2)C2=CCCCC[C@@]21C(=O)OC	.	6.7	.	.	.
CCOc1cccc(/C=N\NC(=O)Cc2cccs2)c1O	.	2.7	.	.	.
C[C@@H]1[C@@H](O)C[C@@]2(C[C@H](O)c3cc(Cl)ccc3O2)O[C@H]1c1ccccc1Cl	.	10.3	.	.	.
COc1ccc(C[C@H]2NC[C@H](O)[C@H]2OC(C)=O)cc1	.	8.6	4.1	81.8*	.
Cc1ccc(C)c(N2CCN(C(=O)c3ccc(Cn4c(=O)[nH]c5ccccc5c4=O)cc3)CC2)c1	0.2	-1.9	-21.3	-6.3	51.2*
C[C@H]1O[C@@H](O[C@H]2[C@@H](O)C[C@H](O[C@H]3[C@@H](O)C[C@H](O[C@H]4CC[C@@]5(C)[C@H](CC[C@@H]6[C@@H]5CC[C@]5(C)[C@@H](C7=CC(=O)OC7)CC[C@]65O)C4)O[C@@H]3C)O[C@@H]2C)C[C@H](O)[C@@H]1O	-5.0	.	-2.4	.	4.7
O=S1(=O)c2ccc(Br)cc2OC[C@@H](Cc2ccccc2)N1Cc1cn(Cc2ccccc2)nn1	.	7.3	.	.	.
CCN1CCCCC(NC(=O)Cc2ccccc2)C1=O (stereo not drawn)	.	0.0	.	.	.
CC1=CC(=O)c2ccccc2C1=O	-4.2	11.2	-7.5	4.3	8.6
C#CCONC(=O)c1cc(OCC(F)(F)F)ccc1OCC(F)(F)F	2.4	9.3	3.4	-5.1	52.7*
CCOC(=O)c1cc2c(ccn2C)n1Cc1ccc(Cl)cc1	-4.4	-3.9	-0.2	-5.3	-12.6
CC(O)CN1C(=O)C(CC(=O)Nc2ccc(Cl)cc2)SC1=Nc1ccccc1 (stereo not drawn)	7.6	.	0.1	5.3	25.4
COc1ccccc1CNC(=O)NC1CCN(CC(=O)Nc2ccc3c(c2)OCCO3)CC1	.	8.1	.	.	.
Cc1ccccc1Cn1cc(COC(=O)NCCc2c[nH]c3ccccc23)nn1	.	-3.1	.	.	.
COc1cc(/C=C2/C(=O)N(C)C(=S)N2C)ccc1OCc1cccc(F)c1	-4.1	4.7	65.7*	-1.4	-3.8
O=C(Nc1ccc(OCC(F)(F)C(F)F)c(C(F)(F)F)c1)c1ccccc1	12.2	18.5	4.6	-13.3	.
Cc1cc(NCc2ccccc2)n2ncc(-c3ccccc3)c2n1	-0.1	-3.2	-2.1	-8.4	54.7*
Cc1ccc(Cl)cc1OCC(=O)NCCOC(=O)Nc1sc(=S)n(C)c1C	-3.3	2.5	2.0	-2.2	55.4*
COC(=O)[C@]12C[C@H](CC(=O)NCCc3ccccc3OC)C(=O)N(Cc3ccccc3)C1=C[C@H](COCc1ccccc1)O[C@@H]2C	.	8.3	.	.	.
CC1CCc2c(sc3nc(C(C)(C)C)nc(N4CCN(C(=O)CCl)CC4)c23)C1 (stereo not drawn)	5.8	18.4	1.1	84.5*	-10.3
CCOC(=O)c1[nH]c(C)c(C(=O)N2CCc3ccccc32)c1C	-0.5	17.2	3.0	51.6*	23.2
Cc1ccc2[nH]c3c(c2c1)CCCC3NC(=O)CCl (stereo not drawn)	-2.5	.	12.5	59.9*	4.1
CC1=CN2C(=N)/C(=C/c3ccco3)C(=O)N=C2S1	3.5	-1.5	-13.1	1.8	5.1
C=CCN1C(=O)[C@@H](CC(=O)NCCc2ccccc2OC)[C@]2(C(=O)OC)CCCCC=C12	.	-1.3	.	.	.
C=CCn1c(O)c(N=Nc2ccccc2)c2ccccc21	-2.9	-5.1	-9.4	-3.8	8.8
SMILES	3CLpro inhibitor	CCHF vOTU inh	MazEF act	BJeLR viability	VHR inh abs
COC(=O)CSc1nc2cc(OC)ccc2cc1C#N	-0.8	-6.1	202.8*	-5.2	24.0
C(=N\NC1=Nc2cccc3cccc1c23)/c1ccccc1	4.3	-10.3	509.2*	2.2	2.1
CC(CCN1CCC(C(O)(c2ccccc2)c2ccccc2)CC1)Oc1ccc(OC(F)(F)F)cc1 (stereo not drawn)	.	24.4	.	.	.
CCCOc1nc(SCCC)nc2c1cnn2-c1ccccc1	-2.5	-2.9	-7.8	-1.1	53.0*
Cc1[nH]c2ccccc2c1/C=N/NC(=O)c1ccc(N)cc1	-1.6	4.7	1.0	9.4	58.2*
O=C(NCc1cccc2ccccc12)C1CCCN(c2nc3ccccc3o2)C1 (stereo not drawn)	.	0.9	.	.	.
